Assay results from PubChem BioAssay (Tox21).
Inconclusive results are not listed. Entries that show only a call come without a potency. The source made the active and inactive calls. Calls come from the whole dose curve; as a rule, active = well fitted curve in the direction sought with a large enough effect in the repeat runs; inconclusive = weak or mixed curves; inactive = no such curve, though single readings can be large; an effect the other way counts as inactive or inconclusive.

Target: Voltage-gated inwardly rectifying potassium channel KCNH2 (Homo sapiens) (UniProt Q12809)
Experiment: Human Ether-a-go-go-Related Gene (hERG) channel small molecule antagonists: fluorescence cell-based qHTS assay (AID 1671200)
Conditions: hERG-U2OS cells, FluxOR thallium flux fluorescence; series mostly up to 76.8 µM
In short: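 First, 1000 cells per well are seeded and cultured overnight at 37 C. Next, FluxOR II dye is loaded for 1 h at room temperature, protected from light. After 10 more minutes, stimulus is added and fluorescence is read.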
Note: nearly all actives have a fitted effect of over 50% in size.
Potency is the fitted concentration of half-maximal effect.

Chain of Voltage-gated inwardly rectifying potassium channel KCNH2 (Homo sapiens) (Q12809 whole entry, looked up): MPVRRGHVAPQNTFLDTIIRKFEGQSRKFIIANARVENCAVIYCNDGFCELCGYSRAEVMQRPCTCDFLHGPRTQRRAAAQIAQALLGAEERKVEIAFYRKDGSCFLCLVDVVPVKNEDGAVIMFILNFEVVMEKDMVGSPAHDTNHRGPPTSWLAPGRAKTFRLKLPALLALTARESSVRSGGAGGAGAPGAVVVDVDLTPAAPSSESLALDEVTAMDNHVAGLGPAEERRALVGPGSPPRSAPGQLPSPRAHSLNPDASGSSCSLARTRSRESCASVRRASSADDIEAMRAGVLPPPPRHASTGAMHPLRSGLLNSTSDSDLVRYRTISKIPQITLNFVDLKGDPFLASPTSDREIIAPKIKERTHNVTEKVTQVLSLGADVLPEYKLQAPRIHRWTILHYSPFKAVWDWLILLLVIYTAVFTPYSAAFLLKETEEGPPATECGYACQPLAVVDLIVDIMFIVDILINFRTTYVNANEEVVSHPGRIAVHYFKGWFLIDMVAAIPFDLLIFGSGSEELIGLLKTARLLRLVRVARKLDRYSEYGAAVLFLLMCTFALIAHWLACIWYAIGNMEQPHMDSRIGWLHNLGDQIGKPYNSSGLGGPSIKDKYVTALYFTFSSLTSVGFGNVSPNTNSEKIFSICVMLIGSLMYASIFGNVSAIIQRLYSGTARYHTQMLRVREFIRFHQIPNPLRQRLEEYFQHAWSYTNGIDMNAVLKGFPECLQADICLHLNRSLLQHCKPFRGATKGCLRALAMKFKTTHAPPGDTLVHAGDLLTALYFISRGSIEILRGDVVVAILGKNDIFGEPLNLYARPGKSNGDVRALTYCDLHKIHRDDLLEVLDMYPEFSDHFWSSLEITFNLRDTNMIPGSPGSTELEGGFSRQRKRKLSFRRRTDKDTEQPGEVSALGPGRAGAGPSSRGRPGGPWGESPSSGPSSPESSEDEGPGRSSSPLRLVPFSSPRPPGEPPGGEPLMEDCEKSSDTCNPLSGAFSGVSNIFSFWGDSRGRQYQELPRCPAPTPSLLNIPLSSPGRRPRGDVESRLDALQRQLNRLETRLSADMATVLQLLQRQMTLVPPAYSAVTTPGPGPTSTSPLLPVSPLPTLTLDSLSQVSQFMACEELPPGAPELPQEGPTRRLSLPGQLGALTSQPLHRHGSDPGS

SMILES | Potency
NC1CCN(c2nc3c(cc2F)c(=O)c(C(=O)O)cn3-c2ccc(F)cc2F)C1 (stereo not drawn) | inactive
OCCC1CCCCN1 (stereo not drawn) | inactive
COC(=O)C(C)=O | inactive
Cc1ccc(C(N)=O)cc1N | inactive
O=C1CCCCCO1 | inactive
Cn1c(=O)c2c(ncn2CC(O)CO)n(C)c1=O (stereo not drawn) | inactive
CCCCc1cc2ccccc2c(OCCN(C)C)n1 | 3.38 µM (active)
C=Cc1c(C)c2cc3[nH]c(cc4nc(cc5nc(cc1[nH]2)C(C)=C5CCC(=O)O)C(CCC(=O)O)=C4C)c(C)c3C=C | inactive
CC[C@H](C)[C@@H](C(=O)O)n1sc2ccccc2c1=O | inactive
NC(=S)N/N=C/c1cccnc1 | inactive
O=C(NN1CCCC1)NS(=O)(=O)c1ccc(Cl)cc1 | inactive
Cc1ccc(C)o1 | inactive
C=C(C)C(=O)OCCOc1ccccc1 | inactive
CCCC(=O)OCC | inactive
CC/C(=C\C(=N/O)C(N)=O)C(C)[N+](=O)[O-] (stereo not drawn) | inactive
SC1CCCC1 | inactive
Cc1ncsc1CCO | inactive
Nc1cnn([C@@H]2O[C@H](CO)[C@@H](O)[C@H]2O)c(=O)n1 | inactive
CC(=O)c1ccc2c(c1)[C@H](NC(=O)c1ccc(F)cc1)[C@@H](O)C(C)(C)O2 | inactive
CCCCCCc1ccc(N)cc1 | inactive
COc1ccccc1OC(=O)Oc1ccccc1OC | inactive
O=C(CC(=O)c1ccccc1)c1ccccc1 | inactive
CC[C@H](C)[C@H](N)C(=O)O | inactive
NCc1ccccc1 | inactive
CCN1CCC[C@H]1CNC(=O)c1c(OC)ccc(Br)c1OC | inactive

Target: Cytochrome P450 3A4 (Homo sapiens) (UniProt P08684)
Experiment: Cytochrome P450 Family 3 Subfamily A Member 4 (CYP3A4) small molecule antagonists: luciferase reporter qHTS assay (AID 1671201)
Conditions: P450-Glo CYP3A4 enzyme, luciferin luminescence, 1 h; series mostly up to 115 µM
In short: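 Enzyme and proluciferin substrate are mixed with test chemicals for 10 min, then NADPH regeneration system drives turnover for 1 h at room temperature. A detection reagent halts the reaction; luminescence after 20 min gives relative activity.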

Chain of Cytochrome P450 3A4 (Homo sapiens) (P08684 whole entry, looked up): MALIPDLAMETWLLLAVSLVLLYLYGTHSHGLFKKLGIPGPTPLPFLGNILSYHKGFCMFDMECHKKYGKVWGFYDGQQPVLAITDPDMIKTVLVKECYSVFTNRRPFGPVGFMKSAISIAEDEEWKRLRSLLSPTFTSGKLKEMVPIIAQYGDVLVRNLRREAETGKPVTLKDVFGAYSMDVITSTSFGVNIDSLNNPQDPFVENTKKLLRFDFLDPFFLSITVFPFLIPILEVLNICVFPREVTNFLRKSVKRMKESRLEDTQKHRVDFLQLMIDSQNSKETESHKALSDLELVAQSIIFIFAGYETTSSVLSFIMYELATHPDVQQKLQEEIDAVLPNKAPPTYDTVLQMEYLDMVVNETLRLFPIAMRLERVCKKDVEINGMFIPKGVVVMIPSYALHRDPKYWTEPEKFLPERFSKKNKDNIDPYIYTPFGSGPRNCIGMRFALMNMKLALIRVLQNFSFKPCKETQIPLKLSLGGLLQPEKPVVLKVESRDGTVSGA

SMILES | Potency
NC1CCN(c2nc3c(cc2F)c(=O)c(C(=O)O)cn3-c2ccc(F)cc2F)C1 (stereo not drawn) | inactive
OCCC1CCCCN1 (stereo not drawn) | inactive
COc1cc(C(C)(C)C)c(O)c(C(C)(C)C)c1 | 35.6 µM (active)
COC(=O)C(C)=O | inactive
Cc1ccc(C(N)=O)cc1N | inactive
O=C1CCCCCO1 | inactive
Cn1c(=O)c2c(ncn2CC(O)CO)n(C)c1=O (stereo not drawn) | inactive
O=C(Cl)c1ccc([N+](=O)[O-])cc1 | inactive
CCCCc1cc2ccccc2c(OCCN(C)C)n1 | inactive
CCCCCC/C=C/C=O | inactive
CCOC(=O)CC(C)C | inactive
CC(=O)CC(=O)c1ccccc1 | 63.7 µM (active)
C=Cc1c(C)c2cc3[nH]c(cc4nc(cc5nc(cc1[nH]2)C(C)=C5CCC(=O)O)C(CCC(=O)O)=C4C)c(C)c3C=C | inactive
CN1CCC(=C2c3ccccc3CCc3sccc32)CC1 | inactive
CCCCCOC(=O)COc1cc(N2C(=O)C3=C(CCCC3)C2=O)c(F)cc1Cl | 6.33 µM (active)
CC[C@H](C)[C@@H](C(=O)O)n1sc2ccccc2c1=O | inactive
NC(=S)N/N=C/c1cccnc1 | inactive
CC(=O)N(O)CCCCCNC(=O)CCC(=O)N(O)CCCCCNC(=O)CCC(=O)N(O)CCCCCN | inactive
O=C(NN1CCCC1)NS(=O)(=O)c1ccc(Cl)cc1 | inactive

SMILES | Potency
Cc1ccc(C)o1 | inactive
C=C(C)C(=O)OCCOc1ccccc1 | inactive
CCCC(=O)OCC | inactive
CC/C(=C\C(=N/O)C(N)=O)C(C)[N+](=O)[O-] (stereo not drawn) | inactive
SC1CCCC1 | inactive
Cc1ncsc1CCO | inactive
Nc1cnn([C@@H]2O[C@H](CO)[C@@H](O)[C@H]2O)c(=O)n1 | inactive
CC(=O)c1ccc2c(c1)[C@H](NC(=O)c1ccc(F)cc1)[C@@H](O)C(C)(C)O2 | 29.9 µM (active)
Nc1ccc(C(=O)Nc2ccccc2N)cc1 | inactive
Cl/C(=C\n1cncn1)c1ccc(Cl)cc1Cl | inactive
CC(C(=O)O)c1ccc(C(=O)c2ccccc2)s1 (stereo not drawn) | inactive
Cn1c(NCCN(CCO)CCCc2ccc([N+](=O)[O-])cc2)cc(=O)n(C)c1=O | inactive
CCCCCCc1ccc(N)cc1 | 35.6 µM (active)
COc1ccccc1OC(=O)Oc1ccccc1OC | inactive
O=C(CC(=O)c1ccccc1)c1ccccc1 | inactive
CC[C@H](C)[C@H](N)C(=O)O | inactive
NCc1ccccc1 | inactive
CCN1CCC[C@H]1CNC(=O)c1c(OC)ccc(Br)c1OC | inactive
N[C@H]1C(O)O[C@H](CO)[C@H](O)[C@@H]1O (stereo partly drawn) | inactive
